Test [1] concerns FLT3. More on the design: species or system human, MV4-11 + K-562 + COLO205 + SK-N-BE2 + OVCAR-8. The following applies: read-out: apparent Kd, compound concentrations: 100 nM and 1000 nM (sheet 'Samples'), n = 1.
The test system of test [2] is ILK. More on the design: species or system human, MV4-11 + K-562 + COLO205 + SK-N-BE2 + OVCAR-8. To be noted: read-out: apparent Kd; compound concentrations: 100 nM and 1000 nM (sheet 'Samples'), CATDS: 0.155345852963269; n = 1.
For test [3], the system named is MAP2K1. More on the design: species or system human, MV4-11 + K-562 + COLO205 + SK-N-BE2 + OVCAR-8. To be noted: read-out: apparent Kd; compound concentrations: 100 nM and 1000 nM (sheet 'Samples'), CATDS: 0.15695729249265; n = 1.
Test [4] has as its system MYLK3. Further details: species or system human, MV4-11 + K-562 + COLO205 + SK-N-BE2 + OVCAR-8. The following applies: read-out: apparent Kd; compound concentrations: 100 nM and 1000 nM (sheet 'Samples'), CATDS: 0.17793919150823601; n = 1.
The subject of test [5] is TNIK. More on the design: species or system human, MV4-11 + K-562 + COLO205 + SK-N-BE2 + OVCAR-8. The following applies: read-out: apparent Kd; compound concentrations: 100 nM and 1000 nM (sheet 'Samples'), CATDS: 0.18945964172461099; n = 1.
In test [6] the test system is FLT4. More on the design: species or system human, MV4-11 + K-562 + COLO205 + SK-N-BE2 + OVCAR-8. To be noted: read-out: apparent Kd, compound concentrations: 100 nM and 1000 nM (sheet 'Samples'), n = 1.
Test [7] concerns PDGFRB. Further details: species or system human, MV4-11 + K-562 + COLO205 + SK-N-BE2 + OVCAR-8. To be noted: read-out: apparent Kd, compound concentrations: 100 nM and 1000 nM (sheet 'Samples'), n = 1.
The test system of test [8] is PIP4K2C. More on the design: species or system human, MV4-11 + K-562 + COLO205 + SK-N-BE2 + OVCAR-8. To be noted: read-out: apparent Kd, compound concentrations: 100 nM and 1000 nM (sheet 'Samples'), n = 1.
Test [9] concerns the target Q6ZSR9 (human, UniProt Q6ZSR9). More on the design: species or system MV4-11 + K-562 + COLO205 + SK-N-BE2 + OVCAR-8. The following applies: read-out: apparent Kd; compound concentrations: 100 nM and 1000 nM (sheet 'Samples'), CATDS: 0.15174967066440201; n = 1.
For test [10], the system named is JAK2. More on the design: species or system human, MV4-11 + K-562 + COLO205 + SK-N-BE2 + OVCAR-8. To be noted: read-out: apparent Kd; compound concentrations: 100 nM and 1000 nM (sheet 'Samples'), CATDS: 0.29115403437322901; n = 1.
Test [11] has as its system NQO2. Further details: species or system human, MV4-11 + K-562 + COLO205 + SK-N-BE2 + OVCAR-8. The following applies: read-out: apparent Kd; compound concentrations: 100 nM and 1000 nM (sheet 'Samples'), CATDS: 0.45168770198248398; n = 1.
Test [12] concerns FN3KRP. Further details: species or system human, MV4-11 + K-562 + COLO205 + SK-N-BE2 + OVCAR-8. To be noted: read-out: apparent Kd, compound concentrations: 100 nM and 1000 nM (sheet 'Samples'), n = 1.
Test [13] has as its system MAPK10. Further details: species or system human, MV4-11 + K-562 + COLO205 + SK-N-BE2 + OVCAR-8. The following applies: read-out: apparent Kd; compound concentrations: 100 nM and 1000 nM (sheet 'Samples'), CATDS: 0.114459990523153; n = 1.
Test [14] has as its system MAPK11. Further details: species or system human, MV4-11 + K-562 + COLO205 + SK-N-BE2 + OVCAR-8. The following applies: read-out: apparent Kd; compound concentrations: 100 nM and 1000 nM (sheet 'Samples'), CATDS: 0.104421690058707; n = 1.
The subject of test [15] is MAPK14. More on the design: species or system human, MV4-11 + K-562 + COLO205 + SK-N-BE2 + OVCAR-8. The following applies: read-out: apparent Kd; compound concentrations: 100 nM and 1000 nM (sheet 'Samples'), CATDS: 0.43214609476913801; n = 1.
In test [16] the test system is MAPK9. More on the design: species or system human, MV4-11 + K-562 + COLO205 + SK-N-BE2 + OVCAR-8. To be noted: read-out: apparent Kd; compound concentrations: 100 nM and 1000 nM (sheet 'Samples'), CATDS: 0.13499142741698; n = 1.
The test system of test [17] is MAPKAPK2. Further details: species or system human, MV4-11 + K-562 + COLO205 + SK-N-BE2 + OVCAR-8. The following applies: read-out: apparent Kd; compound concentrations: 100 nM and 1000 nM (sheet 'Samples'), CATDS: 0.49442009217898503; n = 1.

Like-named read-outs stand apart in the source and are kept apart here.

Chain of Q6ZSR9 (Q6ZSR9 whole entry, looked up): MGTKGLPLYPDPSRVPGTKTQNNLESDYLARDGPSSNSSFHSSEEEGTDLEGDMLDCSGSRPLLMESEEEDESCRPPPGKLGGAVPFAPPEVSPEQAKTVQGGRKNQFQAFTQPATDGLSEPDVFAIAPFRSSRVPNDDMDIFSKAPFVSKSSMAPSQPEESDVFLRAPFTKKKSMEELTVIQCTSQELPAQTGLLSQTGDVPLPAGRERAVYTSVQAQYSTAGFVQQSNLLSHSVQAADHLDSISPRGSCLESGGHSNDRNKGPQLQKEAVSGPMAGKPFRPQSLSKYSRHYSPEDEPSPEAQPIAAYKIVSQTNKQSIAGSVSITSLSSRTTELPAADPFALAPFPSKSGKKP

As for `COc1cc[nH]c1/C=C1\C(=O)Nc2ccccc21` [RO0272159-000], the potency estimated from few doses in test [1] (CATDS: 0.77308167829792795) was 0.0551 µM; in test [2], 1.91 µM; in [3], 1.85 µM; in [4], 1.28 µM; in test [5] it was 1.08 µM.
Consider `COc1cc(Nc2ncc(-c3ccccc3)o2)cc(OC)c1OC` [GW627512B], for which the potency estimated from few doses is 0.0202 µM in test [1] (CATDS: 0.90210431278154302); 1.85 µM in [6] (CATDS: 0.159173325469706); 0.858 µM in test [7] (CATDS: 0.20817935834978499); 1.79 µM in test [8] (CATDS: 0.16088368333560399); 2.17 µM in test [9].
In the case of `COc1ccccc1Nc1ncc(-c2ccccc2)o1.Cl` [GW577921A], the figures for the potency estimated from few doses in [1] (CATDS: 0.90882717599339502), in [10] and in [7] (CATDS: 0.22396051882089299) were 0.0143 µM, 0.37 µM and 1.08 µM, respectively.
In the case of `COc1ccc(Nc2ncc(-c3ccccc3)o2)cc1OC.Cl` [GW575533A], the potency estimated from few doses is 0.00409 µM in [1] (CATDS: 0.92036474930911705) and 0.0905 µM in test [7] (CATDS: 0.343232825956933).
On to `CN1C(=O)C(c2c[nH]c3ccccc23)=C(c2c[nH]c3ccccc23)C1=O` [RO0316045-000], for which the potency estimated from few doses in [6] (CATDS: 0.55988503208503904) is 1.37 µM; in [11] it was 2.11 µM.
Take `COc1ccc(-c2nn3ncccc3c2-c2ccnc(Nc3ccc(Cl)c(C(F)(F)F)c3)n2)cc1` [GW829115X]: in [6] (CATDS: 1), the potency estimated from few doses is 0.635 µM.
Take `Cl.Cn1c(=O)c(Oc2ccc(F)cc2F)cc2cnc(NC(C)(C)CO)nc21` [RO3305411-001]: the potency estimated from few doses in [12] (CATDS: 0.10743943329960801) is 1.39 µM; in [13] it was 1.1 µM; in [14], 1.55 µM; in test [15] it was 0.0216 µM; in [16] it was 0.64 µM; in test [17] it was 0.0168 µM. For the same molecule, the potency estimated from few doses in test [8] (CATDS: 0.103791319343203) was 1.59 µM.
`Cn1nc(-c2ccc(NC(=O)Nc3ccc4ccccc4c3)c(F)c2)c2cnc(NCCN3CCOCC3)nc21.O=C(O)C(F)(F)F` [SB-750250-M]: the potency estimated from few doses in test [12] (CATDS: 1) was 1.8 µM.

The values above are taken from PMC11062922 (Nature Chemical Biology, 2023).
